High-throughput results as filed in PubChem BioAssay.
Hits are enriched below; roughly 2.3% of the tested compounds scored in any of these assays.
MCL1-BIM inh = MCL1-BIM-BH3 interaction inhibition (human); Q07820; GST-MCL1 / FITC-Bim-BH3 fluorescence polarization; inhibition, % at 10.9 µM; 320,000 compounds, 0.68% hits; AID 2057;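 active = inhibition above the mean inhibition of all tested compounds plus 3 SD, set per campaign, cut at about 40% in these data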;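 note: higher means more loss of mP so more displacement of Bim peptide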
GLD-1 RNA inh = GLD-1-TGE RNA interaction inhibition (C. elegans); Q17339; purified GLD-1 + fluorescein TGE RNA, fluorescence polarization; inhibition, % at 5.96 µM; 320,000 compounds, 0.44% hits;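 active = percent inhibition above a per-plate cutoff, the plate mean of test compounds plus 3 SD, cut at about 30% in these data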
Target sequence (Q17339 whole entry, looked up): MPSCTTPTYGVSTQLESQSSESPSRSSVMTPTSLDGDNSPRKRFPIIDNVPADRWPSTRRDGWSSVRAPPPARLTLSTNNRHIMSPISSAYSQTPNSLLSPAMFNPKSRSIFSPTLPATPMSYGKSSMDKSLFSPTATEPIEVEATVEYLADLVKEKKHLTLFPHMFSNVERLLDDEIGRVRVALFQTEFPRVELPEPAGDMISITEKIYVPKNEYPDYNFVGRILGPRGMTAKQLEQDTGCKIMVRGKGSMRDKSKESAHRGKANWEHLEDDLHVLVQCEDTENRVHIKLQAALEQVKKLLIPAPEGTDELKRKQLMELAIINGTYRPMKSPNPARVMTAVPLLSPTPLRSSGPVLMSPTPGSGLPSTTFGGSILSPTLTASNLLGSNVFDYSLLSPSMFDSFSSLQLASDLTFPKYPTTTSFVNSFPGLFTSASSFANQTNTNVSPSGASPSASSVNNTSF
Bcl-xL primary = inhibitors of human Bcl-xL; inhibition, % at 10.9 µM; GST-Bcl-xL / FITC-Bim BH3 peptide fluorescence polarization; 320,000 compounds, 0.7% hits; Q07817;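 active = inhibition above the mean of all tested compounds plus 3 SD, cutoff set per campaign, cut at about 30% in these data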;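 note: inhibitors lower millipolarization by displacing the labeled peptide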
Target sequence (Q07817 whole entry, looked up): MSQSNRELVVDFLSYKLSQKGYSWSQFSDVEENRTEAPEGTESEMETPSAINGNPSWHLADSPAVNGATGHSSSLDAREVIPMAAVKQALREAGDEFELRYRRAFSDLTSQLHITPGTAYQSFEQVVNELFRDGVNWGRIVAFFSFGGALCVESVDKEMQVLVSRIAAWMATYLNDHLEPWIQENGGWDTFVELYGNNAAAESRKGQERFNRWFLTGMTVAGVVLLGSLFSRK
Mcl1-Bid inh = disrupts binding of human Mcl-1 to Bid peptide; 220,000 compounds, 0.97% hits; TR-FRET Mcl-1/Bid-Dy647 peptide binding, 1536-well; inhibition, % at 21.7 µM;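 active = compounds that cut the binding signal by more than half at the single screening dose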;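 note: His-tagged Mcl-1 with europium anti-His antibody binding Bid BH3 peptide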
Mcl-1 Bim block = inhibitors of Bim-Mcl-1 interaction, human; Bead-based flow cytometry, Bim peptide-Mcl-1 binding; Q07820; inhibition, % at 10 µM; 190,000 compounds, 0.1% hits; in the data active = inhibition above about 40%
Mcl1 Noxa PPI = disrupts binding of human Mcl-1 to Noxa peptide; Q07820; 220,000 compounds, 1.5% hits; inhibition, % at 21.7 µM; TR-FRET Mcl-1/Noxa peptide binding, 2 h;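 active = compounds that cut the protein-peptide binding signal by more than 50% relative to plate controls in a single-dose test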;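 note: His-tagged Mcl-1 with rhodamine Noxa BH3 peptide and terbium anti-His antibody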
Bcl-xL conf = counter-screen for MCL1 inhibitors: confirmation of human Bcl-xL inhibitors; shares compounds with MCL1-BIM inh; GST-Bcl-xL / FITC-Bim BH3 peptide FP binding; inhibition, % at 10.9 µM; 1,700 compounds, 54% hits;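 active = inhibition above a cutoff equal to the mean inhibition of all tested compounds plus 3 SD, cut at about 30% in these data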
MCL1 BIM confirm = MCL1-BIM-BH3 interaction inhibition, confirmation. shares compounds with MCL1-BIM inh. GST-MCL1 / FITC-Bim-BH3 fluorescence polarization. inhibition, % at 10.9 µM. 1,700 compounds, 61% hits. AID 2168;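 active = inhibition above the average of all tested compounds plus 3 SD, cut at about 40% in these data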
Of the large screens only hits and unclear results are named; the others gave an inactive call (follow-up assays come after a bar, where shown).

Nc1c(N)c2ccccc2oc1=O	none
Cc1ccc(N2C(=O)[C@@H]3[C@H](C2=O)C2c4ccccc4C=CN2[C@@H]3C(=O)c2ccco2)c(C)c1 (stereo not given in full)	MCL1-BIM inh 62.7, GLD-1 RNA inh 62.0, Bcl-xL primary 72.8 (no result: Mcl1-Bid inh, Mcl-1 Bim block, Mcl1 Noxa PPI) | Bcl-xL conf 44.5 | MCL1 BIM confirm 58.8
O=c1oc2ccccc2c2oc3cc(O)c(O)cc3c12	MCL1-BIM inh 71, Mcl1 Noxa PPI 98 (no result: Mcl-1 Bim block) | Bcl-xL conf 34 | MCL1 BIM confirm 74
CCNc1c2c3c(cccc3n(C)c1=O)C(=O)c1ccccc1-2	MCL1-BIM inh active, GLD-1 RNA inh 164, Bcl-xL primary active | Bcl-xL conf active | MCL1 BIM confirm active
O=c1oc2c(O)c(O)cc3c(=O)oc4c(O)c(O)cc1c4c23	MCL1-BIM inh 97, Bcl-xL primary 74, Mcl1-Bid inh 76, Mcl1 Noxa PPI 86 | Bcl-xL conf 79 | MCL1 BIM confirm 98
N=C1/C(=C\c2coc3ccccc3c2=O)C(=O)N=C2SC=CN12	MCL1-BIM inh 60, GLD-1 RNA inh 51, Bcl-xL primary 55 (no result: Mcl-1 Bim block) | Bcl-xL conf 61 | MCL1 BIM confirm 70
CC(=O)C1=C(c2ccccc2)NC(=S)NC1c1cc(Cl)c(OC(C)C)c(Cl)c1 (stereo not given)	none
CCc1ccc2nc(N(CCCN(C)C)C(=O)c3ccc(S(=O)(=O)N4CCCC4)cc3)sc2c1	MCL1-BIM inh 44 (no result: Mcl1-Bid inh, Mcl-1 Bim block, Mcl1 Noxa PPI) | Bcl-xL conf inactive | MCL1 BIM confirm inactive
CCOC(=O)C1CCCN(C(=O)C2c3ccccc3Oc3ccccc32)C1 (stereo not given)	MCL1-BIM inh active, GLD-1 RNA inh 189, Bcl-xL primary active | Bcl-xL conf 42 | MCL1 BIM confirm 55
CCOC(=O)C1=C(O)/C(=C/c2cn(CC(=O)NCC3CCCO3)c3ccccc23)SC1=Nc1ccc(C)cc1 (stereo not given)	MCL1-BIM inh 77.4, Bcl-xL primary 80.5 (no result: Mcl1-Bid inh, Mcl-1 Bim block, Mcl1 Noxa PPI) | Bcl-xL conf 108.7 | MCL1 BIM confirm 109.0
Cc1ccccc1OCc1nc2ccccc2c(=O)n1/N=C/c1cn[nH]c1-c1ccc(Br)cc1	none
Cc1cc(C)n2nc(CCCO)nc2n1	none
O=c1[nH]c(-[n+]2ccc3ccccc3c2)c(/C=N/N=C(\[O-])c2ccccc2)s1	MCL1-BIM inh 99, GLD-1 RNA inh 137, Bcl-xL primary 93 (no result: Mcl1-Bid inh, Mcl-1 Bim block, Mcl1 Noxa PPI) | Bcl-xL conf inactive | MCL1 BIM confirm inactive
Nc1ccc(N2CCCCCC2)cc1	MCL1-BIM inh 42, Mcl1 Noxa PPI 65 | Bcl-xL conf 38 | MCL1 BIM confirm 57
Cc1c(O)c2c3c(cccc3c1O)C(=O)N(c1ccccc1)C2=O	MCL1-BIM inh 98, GLD-1 RNA inh 82, Bcl-xL primary 91 | Bcl-xL conf 92 | MCL1 BIM confirm 105
Cc1nn(-c2ccccc2)c2c1C(c1ccc(O)c(O)c1)N1C(=N2)C(Nc2ccccc2)=Nc2ccccc21 (stereo not given)	MCL1-BIM inh 70.0, GLD-1 RNA inh 94.9, Bcl-xL primary 64.2 | Bcl-xL conf inactive | MCL1 BIM confirm inactive
COc1ccc(C2C(C(=O)c3cccs3)=C(O)C(=O)N2c2nnc(C)s2)cc1OC (stereo not given)	MCL1-BIM inh 83, GLD-1 RNA inh 70, Bcl-xL primary 84 | Bcl-xL conf 128 | MCL1 BIM confirm 154
c1ccc(N2CCN(c3nc4ccccc4n4nnnc34)CC2)cc1	MCL1-BIM inh 58.5, Bcl-xL primary 50.8 | Bcl-xL conf 37.5 | MCL1 BIM confirm inactive
O=C(Nc1ccccn1)C1CCCN(c2ncnc3c2nc2n3CCCCC2)C1 (stereo not given)	none (no result: Mcl1-Bid inh, Mcl-1 Bim block, Mcl1 Noxa PPI)
Nc1c(Cl)ncnc1NCc1ccccc1	none (no result: Mcl1-Bid inh, Mcl-1 Bim block, Mcl1 Noxa PPI)
O=C(N/N=C/c1ccc(O)c(O)c1O)/C(=C/c1ccc([N+](=O)[O-])cc1)NC(=O)c1ccccc1	MCL1-BIM inh 40.9, Mcl1 Noxa PPI 87.3 | Bcl-xL conf 32.6 | MCL1 BIM confirm 63.0
O=C(C1=C(O)C(=O)N(c2nccs2)C1c1ccccc1)c1cc2ccccc2o1 (stereo not given)	MCL1-BIM inh active, GLD-1 RNA inh 174, Bcl-xL primary 185 (no result: Mcl-1 Bim block) | Bcl-xL conf 177 | MCL1 BIM confirm active
CCNc1cccc2c1C(=O)N(C)C2=O	MCL1-BIM inh active, GLD-1 RNA inh 180, Bcl-xL primary 177 | Bcl-xL conf 167 | MCL1 BIM confirm active
O=C(O)c1ccc(N2C(=O)/C(=C/C=C/c3ccccc3)SC2=S)cc1	MCL1-BIM inh 40 | Bcl-xL conf inactive | MCL1 BIM confirm inactive
COC(=O)c1cc(C(=O)OC)cc(N2C(=O)CC(Sc3nc(C)cc(C)n3)C2=O)c1 (stereo not given)	none
COc1ccc(OC)c(-c2c3cc(O)c(=O)cc-3oc3cc(O)c(O)cc23)c1	MCL1-BIM inh 118.4, GLD-1 RNA inh 75.5, Bcl-xL primary 110.5, Mcl1 Noxa PPI 90.9 | Bcl-xL conf 120.3 | MCL1 BIM confirm 133.4
O=C(NCc1ccccn1)C(=O)NCC1OCCN1S(=O)(=O)c1ccc([N+](=O)[O-])cc1 (stereo not given)	none (no result: Mcl1-Bid inh, Mcl-1 Bim block, Mcl1 Noxa PPI)
Fc1ccc(C2=CC(c3ccco3)n3ncnc3N2)cc1 (stereo not given)	MCL1-BIM inh 181, GLD-1 RNA inh 96, Bcl-xL primary 152 | Bcl-xL conf inactive | MCL1 BIM confirm inactive
CSc1ccc(Cl)c(C(=O)N2CCN(c3ncccn3)CC2)c1	none (no result: Mcl1-Bid inh, Mcl-1 Bim block, Mcl1 Noxa PPI)
CC1(C)CC(=O)C(C=Nc2cccnc2/N=C/C2=C(O)CC(C)(C)CC2=O)=C(O)C1	MCL1-BIM inh 63, GLD-1 RNA inh 118, Bcl-xL primary 58 | Bcl-xL conf inactive | MCL1 BIM confirm inactive
O=C1N=C(N2C=CC(=C3C=CNC=C3)C=C2)/C(=C/N=NC(=O)c2ccccc2O)S1	MCL1-BIM inh 114.7, GLD-1 RNA inh 81.2, Bcl-xL primary 99.2 (no result: Mcl1-Bid inh, Mcl-1 Bim block, Mcl1 Noxa PPI) | Bcl-xL conf 84.0 | MCL1 BIM confirm 114.0
Cc1ccc(-n2c(=O)c3sccc3n(CC(=O)N3CCCC3)c2=O)cc1	none
O=C1CCCC(O)=C1N=Nc1cccc(C(=O)O)c1	MCL1-BIM inh 40.3, Mcl1 Noxa PPI 56.7 | Bcl-xL conf inactive | MCL1 BIM confirm inactive
O=C1SC(SCc2ccccc2)=N/C1=C\c1ccco1	MCL1-BIM inh 43 | Bcl-xL conf inactive | MCL1 BIM confirm inactive
CSCCC(NC(=O)c1ccc(Cl)cc1Cl)C(=O)NCc1ccncc1 (stereo not given)	none (no result: Mcl1-Bid inh, Mcl-1 Bim block, Mcl1 Noxa PPI)
CCCCNc1c2c3c(cccc3n(C)c1=O)C(=O)c1ccccc1-2	MCL1-BIM inh active, GLD-1 RNA inh active, Bcl-xL primary 198 | Bcl-xL conf 178 | MCL1 BIM confirm active
CC(=O)/C(=N\Nc1ccccc1Cl)Sc1cccc2cccnc12	none
Cc1ccc(C)c(S(=O)(=O)C(C#N)c2nc3ccccc3nc2N2CCCC2)c1 (stereo not given)	MCL1-BIM inh 78, GLD-1 RNA inh 51, Bcl-xL primary 77 | Bcl-xL conf inactive | MCL1 BIM confirm inactive
Cc1cc2nc(CO)[nH]c2cc1C	none (no result: Mcl-1 Bim block)
COc1ccc(S(=O)(=O)N2CCN(c3ncccn3)CC2)cc1OC	none (no result: Mcl1-Bid inh, Mcl-1 Bim block, Mcl1 Noxa PPI)
